In ChEMBL document CHEMBL3988442, “University of Dundee, Small-Polar-MMV Screening Library” (2021):
Screen size: about 48,000 compounds; about 13,000 (27%) showed an effect of 50% or more. Some of the results follow.

Test system: Wolbachia pipientis
Test: Anti-Wolbachia Cell-Based Screen
Type: functional
Design: scale not given: in the data most compounds retested in dose-response had high values
Details: 5 µM

Row | Compound | Percent Effect [%]
1 | CCC1=N[C@@]2(CC[C@@H]3CN(C(=O)NCC(C)C)C[C@@H]32)C(=O)N1CCOC | 5.071
2 | CN(C)C(=O)c1cccc(C[S+]([O-])CC(=O)NC2CCCC2)c1 (stereo unspecified) | 8.2
3 | CCN(CC)Cc1cc(C(=O)N2CCC3(CC2)NCCNC3=O)c(C)o1 | -9.012
4 | CC(CNC(=O)N1CCC(CO)CC1)Cc1cccs1 (stereo unspecified) | -8.447
5 | COCCN(C)CC(=O)N1C[C@@H](C)[C@](O)(C(C)C)C1 | 89.33
6 | CN1CCc2nc(C3CCCN(C(=O)CC(C)(C)C)C3)ncc2C1 (stereo unspecified) | 119.8
7 | Cc1cc(F)ccc1S(=O)(=O)N1CCN(C)Cc2ccccc21 | -7.823
8 | CCC1=N[C@@]2(CC[C@@H]3CN(S(=O)(=O)CC)C[C@@H]32)C(=O)N1CC(C)C | -13.66
9 | O=C(c1cnc(Cc2c(Cl)cccc2Cl)nc1O)N1CCNCC1 | 20.47
10 | O=C(CSc1ccccc1)N1C[C@H]2CC[C@@H]1CN(Cc1ccncc1)C2 | -7.761
11 | COCC(=O)N1CC[C@@H]2O[C@@H](COCC3CCOCC3)CC[C@@H]21 | -13.21
12 | CNC(=O)C1CCCN(c2nc(-c3ccco3)nc3c2CCNCC3)C1 (stereo unspecified) | -9.477
13 | CS(=O)(=O)NC[C@]12COC[C@H]1CN(C(=O)N1CCCC1)C2 | 88.05
14 | Cc1ccc(-c2cc(C(=O)NCCCc3csc(N)n3)[nH]n2)s1 | -6.732
15 | Cc1nc([C@H]2C[C@@H]3CCN(Cc4ccc5c(c4)OCO5)C[C@H]3O2)no1 | -27.54
16 | O=C(C1CC1)N1C[C@@H](F)[C@@H](OCc2nc3cc(F)ccc3[nH]2)C1 | -13.75
17 | CCCn1nnnc1CN(C)C(C)c1ccc(C)cc1 (stereo unspecified) | 0.6006
18 | O=C(NCC1CC1)c1ccc(NC(=O)c2ccco2)cc1 | 109.6
19 | Cc1nc(-c2cccs2)ccc1C(=O)N1CCN(CC(C)O)CC1 (stereo unspecified) | 6.494
20 | CSc1nc(C2CC2)nc(C)c1C(=O)NCc1cc(C)on1 | -0.6929
21 | CC(C)c1nnc2n1CCN(Cc1csc(-c3cnn(C)c3)n1)C2 | -7.082

Row | Compound | Percent Effect [%]
22 | CN1CC[C@H](N(Cc2ccccc2)Cc2ccccc2)C[C@H](O)C1 | 97.14
23 | O=C(Nc1cccnc1)Nc1cccc(CN2CCC(O)CC2)c1 | -1.395
24 | CC(=O)N1CCN(C(=O)C[C@@H]2C[C@@H](C(C)C)[C@H](CC#N)C=C2C)CC1 | 4.574
25 | OC[C@@H]1CCCN1c1ccc(-c2nc(COc3ccccc3)no2)cn1 | -5.727
26 | CCCN1CCCC2(CCN(S(=O)(=O)N3CCC(OC)CC3)C2)C1=O (stereo unspecified) | -17.89
27 | CCc1cc(CN2CCC(CCC(=O)Nc3ccccc3Cl)CC2)on1 | 3.381
28 | COCCN1CCc2cc(C(=O)O)c(NCC3CC3)nc2CC1.O=C(O)C(F)(F)F.O=C(O)C(F)(F)F | 96.69
29 | O=C(C1CCOc2ccccc21)N1CCOc2ccc(F)cc21 (stereo unspecified) | 2.761
30 | Cc1ccc(CN2CC(C(=O)Nc3ccccc3)C3(CCOCC3)C2)s1.O=C(O)C(F)(F)F (stereo unspecified) | -15.56
31 | CCn1nnc2c1C(COCC(=O)N(C)C)CN(Cc1ccco1)C2.O=C(O)C(F)(F)F (stereo unspecified) | 115
32 | CC(C)C(=O)NCCC(=O)N1CCN(c2ccccn2)CC1 | 125.4
33 | CCc1nnc2n1CCN(C(=O)Cc1csc(-c3ccco3)n1)C2 | -5.069
34 | COC[C@@]12CCO[C@@H]1CCN(C(=O)C1CC(F)(F)C1)C2 | -30.77
35 | CCn1cc(CN2CCCN(C(=O)C3(C)CCOCC3)CC2)cn1 | 8.44
36 | Cc1cccc(C(C)CNS(=O)(=O)CCCC#N)c1 (stereo unspecified) | 5.748
37 | CC(O)c1cn(CC2CCN(C(=O)CN(C)C(C)C)CC2)nn1 (stereo unspecified) | -14.32
38 | CN1CCN(c2ncccc2CNc2ncccc2C#N)CC1 | 1.331
39 | Cn1nc(CNc2ncccn2)c2c1CN(c1cnccn1)CC2 | 89.69
40 | Cc1cc(C)c2c(OCC(=O)NC(C)C)nn(C)c2n1 | -14.3
41 | CC(=O)N1CCOC(CNC(=O)c2cccc(CCC(C)(C)O)c2)C1 (stereo unspecified) | 13.88
42 | CNC(=O)CN1CCC2(CCCN(CC3CCOC3)C2)CC1.O=C(O)C(F)(F)F.O=C(O)C(F)(F)F (stereo unspecified) | 105.4

Row | Compound | Percent Effect [%]
43 | Cc1cc(Cl)ccc1NCC(=O)Nc1cc(C(C)(C)C)no1 | -19.79
44 | CS(=O)(=O)N1C[C@@H]2COC[C@]2(CN2CCOCC2)C1.O=C(O)C(F)(F)F | 2.768
45 | CN(CCn1cccn1)c1cc(C(F)(F)F)nc(-c2cccnc2)n1 | -9
46 | Cc1cc2occ(CC(=O)N3CCC(O)(CN(C)C)C3)c2cc1Cl (stereo unspecified) | -55.74
47 | COC(=O)C(C)(C)NC(=O)C1CC(=O)N(CC(F)(F)F)C1 (stereo unspecified) | 83.67
48 | Cc1nc(C)n(CC2CCCN(Cc3cccc(C#N)c3)C2)n1 (stereo unspecified) | -5.879
49 | Cn1ccc(C2CCCCN2C(=O)c2cccc(-n3cccn3)c2)n1 (stereo unspecified) | -0.8494
50 | CCSCc1cccc(NC2CCN(C)C2=O)c1 (stereo unspecified) | -4.409
51 | CC(C)CN1CCC(N2CCC(C(=O)N(C)C)CC2)CC1.O=C(O)C(F)(F)F.O=C(O)C(F)(F)F | 126.3
52 | COC(=O)[C@@H](Nc1nc(C2CCCC2)nc2c1cnn2C)[C@@H](C)O | -8.342
53 | O=C(O)C(F)(F)F.O=C1[C@@H]2CN(C3CCOCC3)C[C@H]2CCN1CC1CC1 | -15.82
54 | O=C(c1ccc[nH]1)N1CCOCC12CCCC2 | 75.31
55 | COc1ccnc(N2CCN(C(C)c3nc(C)no3)CC2)n1 (stereo unspecified) | -3.819
56 | Cn1cc(C(=O)N2CCCC(c3cc(O)n(C)n3)C2)cn1 (stereo unspecified) | 108
57 | Cc1ccnc(OC[C@@]23CCO[C@@H]2CCN(c2ncc(F)cn2)C3)n1.O=C(O)C(F)(F)F | -3.381
58 | COc1c(CNCc2ccc(N3CCOCC3)nc2)c(C)nn1C | -5.256
59 | CC(C)=CCS(=O)(=O)Cc1noc(CC(C)C)n1 | -4.798
60 | Cc1cnn(CC2CCCN2C(=O)c2cccc(-n3cnnn3)c2)c1 (stereo unspecified) | -8.957
61 | CN(C)C(=O)[C@@H]1C[C@@H]2CCN(C3CCOCC3)C[C@H]2O1.O=C(O)C(F)(F)F | 104.8
